FECH inh – blocks human mitochondrial ferrochelatase activity; purified FECH, Ni-mesoporphyrin absorbance 550 nm; AID 1671448; actives 3.3% (n = 20,000); calls only at 10 µM (by protocol);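 active = enzyme reaction rate more than 3 SD below the solvent-only control wells on the same plate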;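 note: lower slope than DMSO wells means FECH inhibition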
Target sequence (P22830 whole entry, looked up): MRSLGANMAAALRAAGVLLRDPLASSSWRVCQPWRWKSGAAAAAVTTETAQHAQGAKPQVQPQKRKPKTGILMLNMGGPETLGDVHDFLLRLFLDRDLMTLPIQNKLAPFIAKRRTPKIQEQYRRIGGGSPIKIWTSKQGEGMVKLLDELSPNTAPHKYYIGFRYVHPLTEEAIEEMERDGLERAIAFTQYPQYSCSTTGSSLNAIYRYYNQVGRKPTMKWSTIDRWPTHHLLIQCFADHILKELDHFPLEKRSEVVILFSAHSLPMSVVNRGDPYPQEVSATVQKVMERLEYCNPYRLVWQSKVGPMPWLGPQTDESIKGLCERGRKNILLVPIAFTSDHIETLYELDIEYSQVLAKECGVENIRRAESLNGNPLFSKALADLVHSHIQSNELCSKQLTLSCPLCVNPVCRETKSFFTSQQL
An asterisk follows results filed as active; i = inactive; + = active, no number. This is one part of a sample in which hits are shown more often than they occur.

SMILES	FECH inh
CCOc1ccc(S(=O)(=O)NCCn2c(-c3ccc(F)cc3)nc3cccnc32)cc1	i
Cc1ccc2cc(-c3noc(CCC(=O)NCCc4ccccc4)n3)c(=O)[nH]c2c1	i
Cc1cc(Nc2ccc(OC(=O)c3ccco3)cc2)n2nc(-c3cccnc3)nc2n1	+
CCc1nc2nc(C)[nH]n2c(=O)c1NC(=O)Nc1ccc(C)c(Cl)c1	i
Cc1ccc(C)c(CN2CC(=O)N(Cc3cccc(C(F)(F)F)c3)c3ccccc3S2(=O)=O)c1	i
Cc1cc(C)cc(Nc2nc(N3CCN(c4ccccc4)CC3)nc3c2cnn3-c2ccccc2)c1	i
COCCNC(=O)C1(C)Cn2c(cc3ccsc32)C(=O)N1Cc1ccccc1OC (stereo unspecified)	i
Cc1c(Cl)cccc1NC(=O)c1nc2ccccc2n(C)c1=O	i
COc1ccc(C(=O)Nc2ccc(Nc3nc(C)cc(Nc4ccccc4)n3)cc2)cc1	i
Cc1nc2nc(C)c(NC(=O)Nc3ccccc3Cl)c(=O)n2[nH]1	i
COCC1(Cn2cnc(-c3ccccc3)c2-c2cnn(C)c2)CCCC1	i
Cc1c(CN2Cc3ncccc3C2=O)oc2ccccc12	i
CC(Cc1cnccn1)NC(=O)c1cc(-c2ccccc2)nn1C (stereo unspecified)	i
CCN1CC(CNC(=O)c2coc(COc3ccc(F)cc3)n2)CC1=O (stereo unspecified)	i
CCC(=O)Nc1ccccc1-c1nnc(SCC(=O)Nc2cccc(Cl)c2C)[nH]c1=O	i
NS(=O)(=O)c1ccc(CN2Cc3ncccc3C2=O)cc1	i
CCNC(=O)N1CCC(NC(=O)c2ccnc(C(C)C)n2)CC1	i
O=C1CN(C(=O)CN2c3ccc(Br)cc3-c3ccccc3S2(=O)=O)c2ccccc2N1	i
CCC1CN(Cc2ccccc2OCC(=O)N(C)C)CCN1C(C)C (stereo unspecified)	i
COc1ccc(-c2ccc3nc(CO)[nH]c3c2)cc1Cl	i
Cc1ccc(CN2CCCN(Cc3c(C)cc(C)cc3C)S2(=O)=O)cc1	i
CCc1ccc2c(c1)-c1ccccc1S(=O)(=O)N2CC(=O)NCCCn1ccnc1	+
CCc1ccc(NC(=O)c2cc(-c3ccc(OC)c(S(N)(=O)=O)c3)n[nH]2)cc1	i
CCNC(=O)c1nc[nH]c1C(=O)NCCC(C)C	i
CCCc1cc(=O)n2[nH]c(CNc3ccccc3F)nc2n1	+
SMILES	FECH inh
CCc1ccc(NC(=O)CN2CCN(Cc3ccccc3Cl)S2(=O)=O)cc1	i
CC(C)(C)CNC(=O)c1nc[nH]c1C(=O)N1CCC(O)(c2ccc(Cl)cc2)CC1	i
CN(C)c1cc(N2CCCC(Cc3ccccc3F)(C(=O)O)C2)ncn1 (stereo unspecified)	i
Cc1cccc(-c2nc3nc(CNC(C)C)cc(=O)n3[nH]2)c1	i
Cc1ccc(S(=O)(=O)NCc2nc3cccnc3n2CC(C)C)cc1Cl	i
Cc1ccc(N2C(=O)CCS2(=O)=O)cc1S(=O)(=O)N1CCN(c2ccccn2)CC1	i
CCCc1ccc(S(=O)(=O)NCc2nc3cccnc3n2Cc2ccccc2)cc1	+
COc1ccccc1CNc1ncnc2oc3c(c12)CCCC3	i
CCCn1cnc2nc(CSc3ccccc3NC(=O)c3ccco3)cc(=O)n21	+
Cn1c(=O)c(C(=O)NCCc2ccccc2)nc2ccccc21	i
COCc1nc2cccnc2n1C1CCN(S(=O)(=O)Cc2ccccc2)CC1	i
NC(=O)[C@H](Cc1ccccc1)N1Cc2ncccc2C1=O	+
CC(Cn1cnc2ccccc2c1=O)NCc1noc(C2CCCC2)n1 (stereo unspecified)	i
O=C(Nc1nc2n(n1)C(c1ccc(Cl)cc1)C=C(c1ccccc1)N2)c1ccc(Cl)cc1 (stereo unspecified)	i
Cc1oc(-c2ccccc2)nc1CC(=O)N1CC2(CCNCC2)CC1C(=O)O (stereo unspecified)	i
CSc1nc(NCc2ccc(Cl)cc2)c(C#N)c(-c2ccccc2)n1	i
COc1ccc(OC)c(Nc2nc(NCc3ccccc3)nc3c2cnn3-c2ccccc2)c1	i
O=c1c(Nc2ccc(F)cc2Cl)c(-c2ccc3c(c2)CCCC3)c1=O	+
COc1cccc(NC(=O)N2CCCC2C(=O)Nc2ccc(C(C)=O)cc2)c1 (stereo unspecified)	i
Cc1cccc(CN2CCN(CC(=O)Nc3ccc(C)c(C)c3)S2(=O)=O)c1	+
Cc1ccc(S(=O)(=O)N2CCN(Cc3nc4cccnc4n3-c3ccccc3)CC2)cc1C	i
Cc1ccccc1-c1nc2nc(CN3CCOCC3)cc(=O)n2[nH]1	i
CC(C)CCNC(=O)c1[nH]cnc1C(=O)NC(c1ccccc1)c1ccccc1	i
COc1ccc(Cn2c(CNC(=O)Cc3cccs3)nc3cccnc32)cc1	i
CCCN(CCC)c1ncc(NS(=O)(=O)c2ccccc2Cl)cc1C(=O)O	i
SMILES	FECH inh
CCOC(=O)c1ccc(NC(=O)CN2CCCN(Cc3ccc(C)cc3)S2(=O)=O)cc1	i
COC(=O)c1cc2ccsc2n1CC(=O)Nc1c(C)cccc1C	i
Cc1ccc(CN2CC(=O)N(Cc3ccccc3)c3ccccc3S2(=O)=O)cc1	i
Cc1ccn2c(=O)cc(COc3cccc(NC(=O)COc4ccccc4Cl)c3)nc2c1	i
COc1cccc(C(=O)Nc2cc(C)nn2-c2ncnc3c2cnn3-c2cccc(C)c2C)c1	i
Cc1cccc(N2CCN(c3ncc(NS(=O)(=O)c4ccc(F)cc4)cc3C(=O)O)CC2C)c1 (stereo unspecified)	i
CCCNC(=O)c1ccc(Cn2c(=O)c3cc(OC)c(OC)cc3n(CC(=O)NC(C)CC)c2=O)cc1 (stereo unspecified)	i
O=c1cc(CNc2ccccc2Cl)nc2nc(NCc3ccccc3)[nH]n12	+
CNC(=O)c1ccc(Cn2c(=O)c3cc(OC)c(OC)cc3n(CC(=O)NCCC(C)C)c2=O)cc1	+
Cc1ccc(S(=O)(=O)NCc2nc3cccnc3n2C2CCCC2)cc1	+
Cc1ccccc1-c1nc2nc(CNc3ccc(Br)cc3)cc(=O)n2[nH]1	+
Fc1ccccc1CCn1ccnc1-c1cccnc1	i
COc1ccc(F)c(-c2nc(Cn3ncc4cccnc43)c(C)o2)c1	i
CC(C)N1CCC(C(=O)NCC2(c3ccc(F)cc3)CCOC2)CC1 (stereo unspecified)	i
Cn1c(=O)n(Cc2ccccc2F)c(=O)c2cnc(-c3cccs3)nc21	i
COc1ccccc1C1CCN(C(=O)CCC(=O)NC2CCCC2)CC1	i
Cc1cccc(CN2CCCN(CC(=O)Nc3ccc(C)c(C)c3)S2(=O)=O)c1	+
CC(C)NC(=O)c1nc[nH]c1C(=O)NC1CCCc2ccccc21 (stereo unspecified)	i
CC(C)Cc1c(-c2ccccc2)ncn1Cc1ccncc1	i
COC(=O)c1ccccc1NC(=O)NCCc1nc2cccnc2n1Cc1ccc(C)cc1	i
COc1ccc(C(=O)Nc2cc(C)nn2-c2ncnc3c2cnn3-c2ccccc2)c(OC)c1	i
COc1ccc(CNc2nc3nc(CNc4cc(Cl)ccc4OC)cc(=O)n3[nH]2)cc1	i
O=C(Nc1nc2n(n1)C(c1ccc(Cl)cc1)C=C(c1ccc(Cl)cc1)N2)c1cccnc1 (stereo unspecified)	+
CCN(C/C(C)=C/c1ccco1)Cc1c(C)nn(CC)c1C	i

Screening data deposited in PubChem BioAssay by Corson Lab, School of Medicine, Indiana University.
